A selection: hits, their analogues and other compounds. The true share with any hit is near 20%.
Pf growth 96h: inhibits malaria parasite growth, 96 h | 320,000 tested, 6.9% active | AID 504834 | P. falciparum luciferase reporter growth, 96 h | Potency, µM (doses to about 28.7 µM), most hits filed as inhibitors
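Readout is luminescence from an integrated firefly luciferase in P. falciparum. Red cells, 2% hematocrit and 0.05% parasitemia final, were cultured with compound through two parasite generations (96 hours) at 37 C, 5% CO2.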
Pf growth 48h: inhibits P. falciparum growth in the first generation, 48 h; P. falciparum luciferase growth in erythrocytes, 48 h; Potency, µM (doses to about 28.7 µM), most hits filed as inhibitors; 310,000 tested, 5.9% active; AID 504832
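Cell-based growth assay: transgenic P. falciparum expressing firefly luciferase, cultured in red cells within RPMI 1640 containing 0.5% w/v Albumax, 24 mM bicarbonate and gentamycin. A drop in luciferase activity indicates inhibition.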
Shiga inhibitor: inhibitors of Shiga toxin in Vero cells | Vero cells, Shiga toxin protein synthesis inhibition reporter | inhibition, % at 38.7 µM | 290,000 tested, 9.2% active | AID 2315; in the data active = inhibition mostly above about 28%, no sharp cut-off; inactive = mostly below about 43%
HCMV antiviral: blocks human cytomegalovirus replication; HFF cells, HCMV-luciferase reporter, 72 h; hits give low values; activity change, negative = inhibition, % at 57.5 µM; 410,000 tested, 4.5% active; AID 1259415; in the data active = activity change below about -60%; inconclusive = no clear call, values can overlap the other calls; inactive = above about -39%
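Two compound doses tested in HFFs infected with HCMV-luciferase, MOI 1 PFU/cell, 72 h at 37C. Lysate luminescence read with OneGlo; data normalized against buffer-only and 10uM Salinomycin inhibitor controls.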
CHX counter: affects cycloheximide protein synthesis inhibition readout, counter-screen; cell reporter, cycloheximide protein synthesis inhibition counterscreen; max response, %; 300,000 tested, 12% active; in the data active = max response mostly above about 13%, no sharp cut-off; inactive = mostly below about 14%; note: read at 38.3 µM for the half of the compounds with a filed dose
Each line names hits and unclear results; the compound was inactive in the other large screens. Unless noted, calls come from the whole dose curve; as a rule, active = well fitted inhibition curve with a large enough effect; inconclusive = small, poorly fitted or top-dose-only effect, or another doubt; inactive = no such curve, though single readings can be large or run the other way.

COc1ccc2nc(/C(C#N)=C\c3ccc(Oc4ccc([N+](=O)[O-])cn4)cc3)[nH]c2c1	Pf growth 96h inconclusive, Pf growth 48h 15µM, HCMV antiviral inconclusive
C=CCn1c(=O)/c(=C2/Sc3cc(OC)ccc3N2C)s/c1=C1\C(=O)N(CC)C(=S)N1C	Shiga inhibitor 52.7, CHX counter 21.2 (no result: HCMV antiviral)
COC(=O)c1c(NC(=O)Cc2ccccc2)sc2c1CCN(C(C)C)C2	none
COc1ccc([C@H]2C[C@H](O)[C@@H](n3cc(-c4ccc(F)cc4)nn3)CN2Cc2cccs2)cc1	HCMV antiviral -67 (no result: Pf growth 96h, Pf growth 48h, Shiga inhibitor, CHX counter)
S=C(NNc1ccnc2cc(Cl)ccc12)Nc1ccc(Cl)cc1Cl	Pf growth 96h 0.738µM, Pf growth 48h 1.85µM
COc1ccc(NC(=O)COc2ccc(/C=N/O)cc2OC)cc1	Shiga inhibitor 52.4, CHX counter 31.1
O=C(NCc1ccc2c(c1)OCO2)NC1CCCCC1	none
CCNC(=O)/C(C#N)=C/c1c(N(Cc2ccccc2)Cc2ccccc2)nc2ccccn2c1=O	Pf growth 96h 13µM, Pf growth 48h 3.7µM, HCMV antiviral inconclusive
NC(=O)C1CCCN1S(=O)(=O)c1ccc2ccccc2c1 (configuration not stated)	Pf growth 96h inconclusive
O=C1c2ccccc2C(=O)N1CCc1nc2ccccc2c(=O)n1Cc1ccco1	none
COc1ccccc1N1CCN(C2CCN(C(=O)c3ccc(F)cc3)CC2)CC1	none
Cc1ccc(Cn2c(=O)n(Cc3ccc(Cl)cc3)c(=O)c3cccnc32)cc1	none (no result: Pf growth 96h, Pf growth 48h, Shiga inhibitor, CHX counter)
O=C1N=C(N2CCC(Cc3ccccc3)CC2)S/C1=C/c1cn[nH]c1-c1ccccc1	Pf growth 96h inconclusive, Pf growth 48h inconclusive
COc1ccc(C2=NOC(C(=O)Nc3ccc4c(c3)OCCO4)C2)cc1OC (configuration not stated)	Pf growth 96h inconclusive, Pf growth 48h inconclusive, HCMV antiviral inconclusive
CCOC(=O)c1cc2c(=O)n3ccccc3nc2n(CCCOC)c1=NC(C)=O	Pf growth 96h 10.4µM
CCOc1ccc(NC(=O)C(C)Sc2nccn2C)cc1 (configuration not stated)	CHX counter 17
O=C(NCc1ccccc1Br)c1ccc2c(c1)nc1n2CCOC1	none (no result: Pf growth 96h, Pf growth 48h, Shiga inhibitor, CHX counter)
O=C(Nc1ccccc1Cl)c1cc2ccccc2o/c1=N\O	Shiga inhibitor 123, CHX counter 41
CCCn1c(=N)n(CC(=O)c2ccc([N+](=O)[O-])cc2)c2ccccc21	Pf growth 48h inconclusive
CN(CCOc1ccc(-c2ccn(S(=O)(=O)c3cccc4ccccc34)n2)cc1)c1ccccn1	Pf growth 96h 9.3µM, Pf growth 48h 10µM
COc1cccc(/C=N/NC(=O)c2[nH]c(C)c(C(=O)N/N=C/c3cccc(OC)c3)c2C)c1	Pf growth 96h inconclusive, Shiga inhibitor 73
CC(=O)OC1=CN(Cc2ccccc2)S(=O)(=O)c2ccccc21	none (no result: Pf growth 96h, Pf growth 48h, Shiga inhibitor, CHX counter)
Clc1ccc(CN2CCC(c3nc4ccc(Cl)cc4[nH]3)CC2)cc1	Pf growth 96h inconclusive, Pf growth 48h 10µM, HCMV antiviral -65
COc1ccc(S(=O)(=O)N/N=C(/C)c2ccncc2)c(OC)c1	none
CCOc1ccc(CCNC(=O)COC(=O)CNS(=O)(=O)c2ccc(NC(C)=O)cc2)cc1OCC	Pf growth 96h 8.28µM, Pf growth 48h inconclusive (no result: Shiga inhibitor, CHX counter)
COc1ccc(C(=O)O/N=C(\N)c2ccccc2)cc1	none
O=[N+]([O-])c1ccc(S(=O)(=O)Nc2nnc(C3CCCCC3)s2)cc1	none
COc1ccc(S(=O)(=O)Nc2cc3c(cc2NCc2ccccc2)n(C)c(=O)n3C)cc1OC	none (no result: Pf growth 96h, Pf growth 48h, Shiga inhibitor, CHX counter)
Cc1nc(SCc2cccc(Oc3ccccc3)c2)n[nH]1	Pf growth 96h inconclusive, CHX counter 46
COc1ccc(/C=C2\SC(=S)N(CCC(=O)Nc3cccc(O)c3)C2=O)cc1	Shiga inhibitor 62, CHX counter 39
Cc1ccccc1C(=O)N1CCc2cc(-c3csc(NC(=O)CN4CCCC4)n3)ccc21	Pf growth 48h 4.15µM, HCMV antiviral -78.8
CCOC(=O)Cc1c(C)nc2c(-c3ccccc3OC)c(C)nn2c1C	Pf growth 96h inconclusive, Pf growth 48h inconclusive
N#Cc1c(Nc2ccccc2)c(C=NCCN2CCOCC2)c[nH]c1=O	Pf growth 96h 9.3µM
CSc1nnc2c(n1)OC(c1cccc(O)c1Cl)Nc1ccccc1-2 (configuration not stated)	none (no result: Pf growth 96h, Pf growth 48h, Shiga inhibitor, CHX counter)
CCC(O)(CC)C(=O)N=Nc1c(O)[nH]c2ccccc12	none
CCOC(=O)N1CCC(NC(=O)c2ccc3c(c2)N(Cc2ccccc2C)C(=O)c2ccccc2S3=O)CC1 (configuration not stated)	none (no result: Pf growth 96h, Pf growth 48h, Shiga inhibitor, CHX counter)
Cc1ccc(N/N=C2\CC(=O)c3ccccc32)cc1Cl	Pf growth 96h 2.9µM, Pf growth 48h 4.7µM, CHX counter 13 (no result: HCMV antiviral)
CN(C)C(=S)SSC(=S)N(C)C	Pf growth 96h 0.76µM, Pf growth 48h 0.85µM, HCMV antiviral -99, CHX counter 23

Screening data (PubChem)
